Most compounds without a hit are left out; they make up all but 12% or so of the library.
BAZ2B inh: inhibitors of human BAZ2B bromodomain; Q9UIF8; AlphaScreen BAZ2B-H3K14Ac peptide displacement; Potency, µM (doses to about 114 µM), without a hit: at the highest dose activity change, negative = inhibition, hits mostly inhibitors; 360,000 tested, 4.4% active; further: on the % scale 0 is the no-effect control and ±100 the full control effect; nearly all actives have a fitted effect of over 60% in size
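BAZ2B (50 nM) with biotin-H3(5-23)K14Ac peptide (50 nM) in PBS pH 7.4, 0.01% Tween-20, preformed 30 min, then compound 30 min at room temperature; top concentration 110uM. AlphaScreen streptavidin donor/nickel chelate acceptor beads (10 ug/mL final), 20 min dark, signal read.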
PLK1 PBD block: PLK1 (human) polo-box domain binding inhibition | Plk1 PBD binding of FITC phosphopeptide, fluorescence polarization | Potency, µM, for the others: max response, negative = inhibition, hits mostly inhibitors | 360,000 tested, 2.8% active | AID 720504; further: series mostly up to about 57 µM; on the % scale 0 is the no-effect control and ±100 the full control effect; nearly all actives have a fitted effect of over 65% in size
Sfp PPTase inh: Sfp phosphopantetheinyl transferase inhibition. Q9F4F7. Biochemical Sfp PPTase activity, qHTS. Potency, µM, without a hit: largest response in the series, negative = inhibition, hits mostly inhibitors. 310,000 tested, 3.5% active. AID 1490;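 further: the enzyme is Sfp with the accession as filed and its product quenches rhodamine fluorescence; 0% = enzyme reaction without inhibitor and -100% = no enzyme wells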
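After 15 min at room temperature with compound, 15 nM Sfp received 5 uM rhodamine-CoA plus 12.5 uM BHQ-2-ybbR (50 mM Hepes pH 7.6, 10 mM MgCl2). Rate came from the fluorescence difference over 30 min, ex 525/em 598 nm.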
JMJD2A Tudor inh: blocks the human JMJD2A Tudor domain. O75164. AlphaScreen JMJD2A-Tudor / H3K4me3 peptide binding. Potency, µM (series often up to 114 µM), inactives show at the top dose activity change, negative = inhibition, hits mostly inhibitors. 390,000 tested, 4.4% active. AID 504339; further: on the % scale 0 is the no-effect control and ±100 the full control effect; nearly all actives have a fitted effect of over 50% in size
HP1b binding inh: HP1-beta chromodomain-methylated histone interaction inhibition; Potency, µM (top dose mostly 114 µM), without a hit: top-dose activity change, negative = inhibition, usual class: inhibitors; AlphaScreen HP1-beta / biotin-H3K9me3 peptide binding; 390,000 tested, 0.56% active; further: nearly all actives have a fitted effect of over 70% in size
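HP1-beta protein (50 nM final) preincubated 30 min at room temperature with biotinylated H3(1-18)K9me3 peptide (50 nM) in PBS pH 7.4, 0.01% Tween-20, then compound added for 30 min. AlphaScreen streptavidin donor/nickel chelate acceptor beads (10 ug/mL final), 30 min dark, luminescence read.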
G9a block: inhibitors of human histone lysine methyltransferase G9a; Q96KQ7; G9a H3K9 monomethylation, AlphaScreen, 2 h; Potency, µM (series often up to 102 µM), inactives show at the highest dose activity, negative = inhibition, usual class: inhibitors; 350,000 tested, 8.8% active; AID 504332; further: on the % scale 0 is the no-effect control and ±100 the full control effect; nearly all actives have a fitted effect of over 75% in size
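Signal arises when biotinylated H3K9 peptide, once monomethylated, bridges streptavidin donor and antibody-captured acceptor beads. Enzyme at 20 nM was preincubated 15 min with test compounds; peptide 500 nM and SAM 20 uM then reacted for 2 h.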
Starred values were filed as active, the others as inactive; [ ] = remark or other dose. The call rests on the fitted dose curve; in most records, active means well fitted curve in the direction sought with a large enough effect; inconclusive means small, poorly fitted or top-dose-only effect, or another doubt; inactive means no such curve, though single readings can be large; an effect the other way counts as inactive or inconclusive. Potency means the concentration at half of the fitted maximal effect.

For O=c1[nH]nc(Sc2ncnc3sccc23)n1CCc1ccccc1 the results were BAZ2B inh -5%, PLK1 PBD block -20%, Sfp PPTase inh 8%, JMJD2A Tudor inh -20%, HP1b binding inh 66% and G9a block 40µM*.
`COc1ccc(C2NC(=O)N(C)C3=C2C(=O)N(c2ccccc2)C3)cc1` (centres undefined) gave BAZ2B inh inconclusive, JMJD2A Tudor inh -3%, HP1b binding inh 24% and G9a block -6%[59 µM].
CC(C)CN(CCNC(=O)c1cc(-c2cccs2)nc2ccccc12)CC(C)C was read as BAZ2B inh 6%, JMJD2A Tudor inh -5%, HP1b binding inh 20% and G9a block 11%[59 µM].
Screening COc1ccc(/C=N/NC(=O)c2ccc(Br)o2)cc1Cn1cc([N+](=O)[O-])cn1 returned BAZ2B inh -27%, PLK1 PBD block -2%, Sfp PPTase inh -4%, JMJD2A Tudor inh -6%, HP1b binding inh 22% and G9a block -32%[59 µM].
`Cc1cccc(OC(C)C(=O)NCc2ccc(S(N)(=O)=O)cc2)c1` (centres undefined) gave BAZ2B inh -4%, PLK1 PBD block -11%, Sfp PPTase inh 19%, JMJD2A Tudor inh -20%, HP1b binding inh 12% and G9a block -7%[59 µM].
Screening O=C(COC(=O)c1ccccn1)NCc1ccc(Cl)cc1Cl returned BAZ2B inh inconclusive, PLK1 PBD block -3%, JMJD2A Tudor inh -23%, HP1b binding inh 17% and G9a block 28µM*.
Screening Cc1cc(C)c2nc(N3CCCC(C(=O)NC4CCCC4)C3)sc2c1 (centres undefined) returned BAZ2B inh -19%, PLK1 PBD block -8%, Sfp PPTase inh -3%, JMJD2A Tudor inh 5%, HP1b binding inh 39% and G9a block -6%[59 µM].
Screening CCOC(=O)N1CCN(C2=C(NS(=O)(=O)c3ccccc3)C(=O)c3ccccc3C2=O)CC1 returned BAZ2B inh 32µM*, PLK1 PBD block -23%, Sfp PPTase inh -6%, JMJD2A Tudor inh inconclusive, HP1b binding inh inconclusive and G9a block 35µM*.
Screening CCOc1cc2c3c(c1)C(C)=CC(C)(C)N3C(=O)C2=O returned BAZ2B inh inconclusive, PLK1 PBD block -3%, Sfp PPTase inh 14%, JMJD2A Tudor inh -27%, HP1b binding inh inconclusive and G9a block inconclusive.
O=C(CCSc1nc(-c2ccco2)cc(C(F)(F)F)n1)N1CCCc2ccccc21 was read as BAZ2B inh 0%, PLK1 PBD block -7%, Sfp PPTase inh -10%, JMJD2A Tudor inh -9%, HP1b binding inh 44% and G9a block 16µM*.
For Cc1ccc(S(=O)(=O)Cc2ccc(C(=O)N3CCc4ccccc4C3)o2)cc1 the results were BAZ2B inh 50µM*, PLK1 PBD block inconclusive, Sfp PPTase inh -2%, JMJD2A Tudor inh 56µM*, HP1b binding inh inconclusive and G9a block 50µM*.
O=C(CSc1ccncc1)Nc1ccc(S(=O)(=O)Nc2nccs2)cc1 was read as BAZ2B inh inconclusive, PLK1 PBD block -24%, Sfp PPTase inh -3%, JMJD2A Tudor inh -29% and HP1b binding inh 2%[57 µM].
For O=S(=O)(c1ccc(F)cc1)c1nc(-c2ccco2)oc1Nc1ccccc1 the results were BAZ2B inh -38%, PLK1 PBD block -8%, Sfp PPTase inh -8%, JMJD2A Tudor inh -38%, HP1b binding inh 0% and G9a block inconclusive.
For CC1CC(C)CN(C(=O)CSc2nnc(-c3ccc(F)cc3)o2)C1 (centres undefined) the results were BAZ2B inh -6%, PLK1 PBD block -19%, Sfp PPTase inh -27%, JMJD2A Tudor inh -6%, HP1b binding inh 21% and G9a block 71µM*.
Cn1ccnc1/C(=N\NC(=O)c1ccc(O)cc1)c1cccc([N+](=O)[O-])c1 was read as BAZ2B inh -20%, PLK1 PBD block -3%, Sfp PPTase inh -13%, JMJD2A Tudor inh -8%, HP1b binding inh 40% and G9a block 5%.
Screening COc1cccc2c1C(=O)c1c(O)c3c(c(O)c1C2=O)C[C@@](O)(C(=O)CO)C[C@@H]3O[C@H]1C[C@H](N)[C@H](O)[C@H](C)O1 returned BAZ2B inh 35µM*, PLK1 PBD block inconclusive, Sfp PPTase inh inconclusive, JMJD2A Tudor inh -13%, HP1b binding inh 16% and G9a block 22µM*.
For CC(C)(C)NC(=O)NC(=O)CN1CCN(S(=O)(=O)c2ccccc2)CC1 the results were BAZ2B inh -16%, PLK1 PBD block -1%, Sfp PPTase inh 10%, JMJD2A Tudor inh -20%, HP1b binding inh -2% and G9a block 6%.
`O=C(NC1CCCC1)c1cc(Nc2cccc(C(F)(F)F)c2)nc2ccccc12` gave BAZ2B inh 15%, JMJD2A Tudor inh 15%, HP1b binding inh 27% and G9a block 1%[59 µM].
Screening COc1cc(OC)c2c(-c3ccccc3)cc(=O)oc2c1C(CCN1CCOCC1)c1ccc2c(c1)OCO2 (centres undefined) returned PLK1 PBD block -6%, Sfp PPTase inh inconclusive, JMJD2A Tudor inh 32µM*, HP1b binding inh inconclusive and G9a block -44%[59 µM].
Cc1ccc(/C=N/n2cc(-c3ccccc3)[nH]c2=S)s1 was read as BAZ2B inh -26%, PLK1 PBD block -10%, Sfp PPTase inh 32µM*, JMJD2A Tudor inh inconclusive, HP1b binding inh 31% and G9a block inconclusive.
`Cc1cc(Cl)ccc1NNC(=O)c1c(C)noc1C` gave BAZ2B inh -16%, PLK1 PBD block inconclusive, Sfp PPTase inh 0%, JMJD2A Tudor inh 79µM*, HP1b binding inh -7% and G9a block 2.8µM*.
Screening COc1cccc(C(=O)Nc2ccc(NC(C)=O)cc2)c1 returned BAZ2B inh 4%, PLK1 PBD block 2%, Sfp PPTase inh 15%, JMJD2A Tudor inh -18%, HP1b binding inh 16% and G9a block 20%[12.7 µM].
Screening O=C(N/N=C/c1ccccn1)C(O)c1ccccc1 (centres undefined) returned BAZ2B inh inconclusive, PLK1 PBD block -6%, Sfp PPTase inh inconclusive, JMJD2A Tudor inh -25%, HP1b binding inh 21% and G9a block 0.71µM*.
For Cc1nc(Nc2ccc(Cl)c(Cl)c2)sc1C(=O)Nc1ccccc1 the results were BAZ2B inh -32%, PLK1 PBD block 27µM*, Sfp PPTase inh 5%, JMJD2A Tudor inh 22µM*, HP1b binding inh -13% and G9a block inconclusive.
`CCN1C(=O)C(Cc2nc3ccccc3c(=O)n2-c2cccc(C)c2)c2ccccc21` (centres undefined) gave BAZ2B inh inconclusive, JMJD2A Tudor inh inconclusive, HP1b binding inh -8% and G9a block inconclusive.
Screening CC(NNC(=S)N1CCN(c2ccccn2)CC1)c1nccc2ccccc12 (centres undefined) returned PLK1 PBD block -4%, JMJD2A Tudor inh 20µM* and HP1b binding inh 25µM*.
`Brc1ccc(-c2csc(/N=C/N3CCCC3)n2)cc1` gave BAZ2B inh -34%, PLK1 PBD block -1%, Sfp PPTase inh -24%, JMJD2A Tudor inh -31%, HP1b binding inh 10% and G9a block inconclusive.
Screening Cc1ccc(N2C(=O)SC(Cc3ccccc3)C2=O)cc1 (centres undefined) returned BAZ2B inh -16%, PLK1 PBD block 7.5µM*, Sfp PPTase inh 22µM*, JMJD2A Tudor inh -16%, HP1b binding inh inconclusive and G9a block 8.9µM*.

Assay outcomes as filed in PubChem BioAssay.
